Results reported in PubChem BioAssay.
Calls of active or inactive are those of the source. Unless noted, how the calls were made is not given here.

Experiments:
[1] = anti-His antibody binders, primary screen, artefact control for SMM control protein annotation, biochemical, small-molecule microarray, 635 nm fluorescence (AID 1128); settings: anti-His Alexa647 antibody binding, higher = more signal;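 further: score merges feature fluorescence with signal-to-noise for each printed compound spot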
[2] = system: Human papillomavirus type 1a E7 protein (residues 1-88); experiment: HPV1a E7 small-molecule binders, primary screen, biochemical, small-molecule microarray, residues 1-88, 635 nm (AID 1129); settings: small-molecule microarray binding, fluorescence 635 nm; higher = more signal
[3] = target: Focal adhesion kinase 1 (Homo sapiens) (UniProt Q05397); experiment: small-molecule microarray binders of FAK, primary screen, biochemical, 635/667 nm fluorescence, BSA, DTT (AID 1130); settings: PTK2 binding, 635 nm fluorescence, higher = more signal;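 further: composite of spot emission at 667 nm and signal to noise over triplicate slides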
Chain of Focal adhesion kinase 1 (Homo sapiens) (Q05397 whole entry, looked up): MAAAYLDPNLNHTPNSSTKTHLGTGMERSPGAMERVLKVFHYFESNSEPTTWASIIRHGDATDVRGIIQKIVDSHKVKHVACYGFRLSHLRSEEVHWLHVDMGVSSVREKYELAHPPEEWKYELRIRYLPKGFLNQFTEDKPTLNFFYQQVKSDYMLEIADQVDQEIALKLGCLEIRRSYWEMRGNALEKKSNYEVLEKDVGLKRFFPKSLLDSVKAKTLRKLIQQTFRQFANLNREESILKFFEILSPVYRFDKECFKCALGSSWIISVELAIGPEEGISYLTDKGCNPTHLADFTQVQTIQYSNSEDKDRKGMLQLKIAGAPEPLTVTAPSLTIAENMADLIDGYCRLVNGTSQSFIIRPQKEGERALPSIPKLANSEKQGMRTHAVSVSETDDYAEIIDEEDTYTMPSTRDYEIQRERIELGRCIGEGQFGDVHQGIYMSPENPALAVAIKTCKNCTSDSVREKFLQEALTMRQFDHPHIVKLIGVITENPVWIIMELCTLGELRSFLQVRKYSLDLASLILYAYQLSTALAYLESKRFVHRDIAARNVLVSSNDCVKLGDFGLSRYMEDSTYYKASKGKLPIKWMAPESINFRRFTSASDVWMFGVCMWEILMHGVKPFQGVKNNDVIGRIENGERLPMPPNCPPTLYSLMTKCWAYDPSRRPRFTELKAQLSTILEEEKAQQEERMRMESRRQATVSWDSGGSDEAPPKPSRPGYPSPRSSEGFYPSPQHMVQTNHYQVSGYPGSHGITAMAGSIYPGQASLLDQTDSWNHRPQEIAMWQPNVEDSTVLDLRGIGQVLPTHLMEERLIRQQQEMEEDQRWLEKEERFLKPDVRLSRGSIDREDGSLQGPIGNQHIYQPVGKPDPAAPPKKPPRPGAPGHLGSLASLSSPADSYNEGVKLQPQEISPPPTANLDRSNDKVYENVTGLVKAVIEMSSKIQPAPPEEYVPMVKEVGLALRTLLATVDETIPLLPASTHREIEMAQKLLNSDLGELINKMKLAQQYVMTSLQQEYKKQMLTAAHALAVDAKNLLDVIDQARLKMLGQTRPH

[4] = system: Fibrinogen (Alexa647-labelled); experiment: fibrinogen binders on compound microarrays, profiling panel, artefact control for SMM control-protein annotation, biochemical, small-molecule microarray, 635/667 nm fluorescence (AID 1131); settings: fibrinogen-A647 binding fluorescence, higher = more signal;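 further: z-score merges 667 nm fluorescence with per-spot signal-to-noise over triplicate slides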
[5] = target: Follistatin (Homo sapiens) (UniProt P19883); experiment: follistatin binders on small-molecule microarrays, primary screen, biochemical, small-molecule microarray, 635/667 nm fluorescence (AID 1132); settings: FST binding, 635 nm fluorescence, higher = more signal
Chain of Follistatin (Homo sapiens) (P19883 whole entry, looked up): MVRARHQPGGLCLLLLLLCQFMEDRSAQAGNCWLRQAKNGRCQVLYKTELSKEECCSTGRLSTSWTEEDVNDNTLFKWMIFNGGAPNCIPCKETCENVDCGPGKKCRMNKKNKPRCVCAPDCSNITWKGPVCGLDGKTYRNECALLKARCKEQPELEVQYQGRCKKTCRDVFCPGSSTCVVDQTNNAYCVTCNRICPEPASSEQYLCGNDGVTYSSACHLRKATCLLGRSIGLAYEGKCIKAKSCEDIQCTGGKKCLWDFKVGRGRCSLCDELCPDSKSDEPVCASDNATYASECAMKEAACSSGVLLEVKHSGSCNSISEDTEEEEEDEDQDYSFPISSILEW

[6] = target: Fibroblast growth factor 2 (Homo sapiens) (UniProt P09038); experiment: FGF2 binders on small-molecule microarrays, primary screen, biochemical, small-molecule microarray, 635/667 nm fluorescence (AID 1133); settings: small-molecule microarray binding, FGF2, fluorescence 635/667; higher = more signal
Chain of Fibroblast growth factor 2 (Homo sapiens) (P09038 whole entry, looked up): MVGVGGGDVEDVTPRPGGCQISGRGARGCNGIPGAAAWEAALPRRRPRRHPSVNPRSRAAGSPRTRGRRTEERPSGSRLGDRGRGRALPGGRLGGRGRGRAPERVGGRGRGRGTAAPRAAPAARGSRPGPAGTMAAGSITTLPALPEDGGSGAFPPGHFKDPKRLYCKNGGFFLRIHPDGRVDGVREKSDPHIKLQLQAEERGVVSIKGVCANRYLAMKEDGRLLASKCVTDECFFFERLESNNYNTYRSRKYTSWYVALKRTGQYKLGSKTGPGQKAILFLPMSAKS

[7] = mitochondrial membrane potential change in A549 cells, profiling panel, cell-based, JC-1 fluorescence, basal, 24 h, 100 nL (AID 1138); settings: higher = more signal;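 further: A549 lung adenocarcinoma cells under basal conditions with no added stimulus; test concentration not given here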
Lefty1 = Lefty1 binders on small-molecule microarrays, primary screen, biochemical, small-molecule microarray, 635/667 nm fluorescence (AID 1139); settings: small-molecule microarray binding, fluorescence 635/667; higher = more signal
[8] = system: wheat germ agglutinin (Triticum aestivum), Alexa647-labelled; experiment: wheat germ agglutinin binders on compound microarrays, profiling panel, artefact control for SMM control-protein annotation, biochemical, small-molecule microarray, 635/667 nm fluorescence (AID 1140); settings: WGA-A647 binding, 635 nm fluorescence, higher = more signal;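 further: score merges 667 nm feature emission with signal to noise over triplicate slides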
[9] = target: Luciferin 4-monooxygenase (Photinus pyralis) (UniProt P08659); experiment: firefly luciferase enzyme inhibitors, primary screen, biochemical, luminescence, purified enzyme, 2006 set (AID 1141); settings: SteadyGlo luminescence, 30 min, higher = more signal, called active from +8 up or from −8 down;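 further: cell-free assay with purified firefly luciferase at 100 ng per well in PBS; test concentration not given here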
Chain of Luciferin 4-monooxygenase (Photinus pyralis) (P08659 whole entry, looked up): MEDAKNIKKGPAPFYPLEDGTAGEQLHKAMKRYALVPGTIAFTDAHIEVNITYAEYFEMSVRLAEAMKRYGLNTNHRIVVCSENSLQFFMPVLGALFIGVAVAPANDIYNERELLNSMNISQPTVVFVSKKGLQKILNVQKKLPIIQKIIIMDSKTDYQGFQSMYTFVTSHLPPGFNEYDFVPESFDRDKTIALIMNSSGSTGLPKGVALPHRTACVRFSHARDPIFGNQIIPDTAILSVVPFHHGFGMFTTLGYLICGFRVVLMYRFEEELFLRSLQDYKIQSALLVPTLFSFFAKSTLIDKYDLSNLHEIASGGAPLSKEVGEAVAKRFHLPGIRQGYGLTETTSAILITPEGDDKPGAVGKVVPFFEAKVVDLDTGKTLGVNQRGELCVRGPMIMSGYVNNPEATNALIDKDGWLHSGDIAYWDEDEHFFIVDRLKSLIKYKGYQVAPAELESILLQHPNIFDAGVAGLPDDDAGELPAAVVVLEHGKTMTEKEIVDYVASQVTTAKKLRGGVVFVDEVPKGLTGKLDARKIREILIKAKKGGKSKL

[10] = system: Wnt5a (protein binding on small-molecule microarray); experiment: Wnt5a binders on small-molecule microarray, primary screen, biophysical, 635/667 nm fluorescence (AID 1142); settings: 635 nm fluorescence, higher = more signal;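 further: fluorescence read at 667 nm with signal to noise per printed feature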
[11] = cell viability in Huh7 cells, primary screen, cytotoxicity control for HCV replication inhibitor project, CellTiter-Glo luminescence, basal, 48 h (AID 1143); settings: Huh7 HCV replicon, higher = more signal, called active from +8 up or from −8 down;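 further: Huh7 hepatoma cells carrying a hepatitis C replication reporter with no stimulus; test concentration not given here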
[12] = P. aeruginosa biofilm formation inhibitors, primary screen, PAO1 strain, BacTiter-Glo luminescence, LB-PBS (AID 1144); settings: 12 h, higher = more signal
[13] = CREB reporter modulators without forskolin, primary screen, cell-based, PC12, CRE-LacZ reporter, unstimulated (AID 1145); settings: no forskolin, luminescence, 4.5 h, higher = more signal, called active from +8 up or from −8 down
[14] = CREB reporter modulators under forskolin, primary screen, cell-based, PC12, CRE-LacZ reporter, forskolin-stimulated (AID 1146); settings: luminescence, 4.5 h, higher = more signal, called active from +8 up or from −8 down;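 further: PC12 cells with 6xCRE LacZ reporter stimulated by forskolin 10 µM; beta-galactosidase reporter signal reflecting CREB driven transcription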
[15] = target: Streptavidin (Streptomyces avidinii) (UniProt P22629); experiment: streptavidin binders on small-molecule microarray, primary screen, artefact control for SMM compound annotation, biophysical, 635/667 nm fluorescence (AID 1147); settings: streptavidin binding, higher = more signal;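 further: signal reflects streptavidin binding to arrayed compounds as a control protein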
Chain of Streptavidin (Streptomyces avidinii) (P22629 whole entry, looked up): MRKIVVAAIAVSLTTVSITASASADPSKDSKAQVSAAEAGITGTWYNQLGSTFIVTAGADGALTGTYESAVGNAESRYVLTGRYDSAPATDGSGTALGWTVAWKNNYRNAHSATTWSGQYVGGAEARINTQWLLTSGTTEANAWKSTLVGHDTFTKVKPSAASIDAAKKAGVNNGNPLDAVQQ

[16] = small-molecule binders of probe aInhba, primary screen, biochemical, small-molecule microarray, 635/667 nm fluorescence (AID 1148); settings: higher = more signal;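 further: score merges 667nm spot fluorescence with signal-to-noise for antibody binding to printed compounds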
Torsin-1A (Homo sapiens) [17] = target: Torsin-1A (Homo sapiens) (UniProt O14656); experiment: torsin A binders from cell lysate, primary screen, small-molecule microarray, wild-type, 635/667 nm (AID 1149); settings: COS7 hTOR1A-WT lysate, 635 nm fluorescence, higher = more signal
Chain of Torsin-1A (Homo sapiens) (O14656 whole entry, looked up): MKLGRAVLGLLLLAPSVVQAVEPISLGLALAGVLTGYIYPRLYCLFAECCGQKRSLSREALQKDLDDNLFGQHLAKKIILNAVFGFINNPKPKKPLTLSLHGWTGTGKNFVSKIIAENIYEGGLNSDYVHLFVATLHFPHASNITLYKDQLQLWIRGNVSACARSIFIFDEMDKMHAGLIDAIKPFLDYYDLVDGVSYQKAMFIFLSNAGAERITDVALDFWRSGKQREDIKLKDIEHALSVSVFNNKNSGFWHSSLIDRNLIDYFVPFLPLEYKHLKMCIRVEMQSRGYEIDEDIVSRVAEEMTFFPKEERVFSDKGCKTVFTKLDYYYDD

Torsin-1A (Homo sapiens) [18] = target: Torsin-1A (Homo sapiens) (UniProt O14656); experiment: small-molecule binders of mutant TOR1A in lysate, primary screen, cell lysate, small-molecule microarray, COS7 lysate, 635/667 nm fluorescence (AID 1150); settings: COS7 hTOR1A mutant lysate, 635 nm fluorescence, higher = more signal;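 further: score pools 667 nm emission and signal to noise measuring lysate protein binding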
[19] = system: Sonic hedgehog protein (Shh); experiment: small-molecule binders of Shh protein, primary screen, biochemical, small-molecule microarray, 635/667 nm fluorescence (AID 1151); settings: small-molecule microarray binding, 635 nm fluorescence; higher = more signal;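 further: Shh protein binding to compounds spotted on small-molecule microarray slides; score combines spot fluorescence intensity with signal-to-noise across triplicate slides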

SMILES | composite z-score [1] | composite z-score [2] | composite z-score [3] | composite z-score [4] | composite z-score [5] | composite z-score [6] | z-score [7] | composite z-score (Lefty1) | composite z-score [8] | z-score [9] | composite z-score [10] | z-score [11] | z-score [12] | z-score [13] | z-score [14] | composite z-score [15] | composite z-score [16] | composite z-score (Torsin-1A (Homo sapiens) [17]) | composite z-score (Torsin-1A (Homo sapiens) [18]) | composite z-score [19]
CCOC(=O)C1=C[C@@H](C(C)(C)C)N(S(=O)(=O)c2ccc(C)cc2)[C@H]1c1ccc(Cl)c(Cl)c1 | 0.978 | 1.21 | 0.606 | 0.968 | 0.654 | 0.202 | 3.07 | 0.495 | 0.945 | 1.34 (inactive) | 0.28 | -4.01 (inactive) | 0.599 (inactive) | 0.229 (inactive) | 0.303 (inactive) | 1.04 | 0.196 | 0.126 | 0.837 | 0.202
CC(c1ccccc1)C(O)C1C=CC2C(=O)N(c3ccccc3)C(=O)C2N1Nc1ccccc1F (stereo not given) | 1.35 | 1.2 | 0.583 | 0.994 | 0.473 | -0.645 | -0.673 | 0.226 | 0.439 | 1.94 (inactive) | 0.0426 | -2.63 (inactive) | -1.29 (inactive) | 0.173 (inactive) | 0.406 (inactive) | 0.527 | -0.125 | -0.468 | 0.0393 | -0.0558
C=C(CCCC)C(=O)CC[C@@H](OC(=O)c1ccccc1-c1ccccc1C(=O)O)c1ccc(CO)o1 | 0.39 | 1.1 | -0.248 | 0.294 | 1.3 | 1.31 | 0.31 | 1.38 | 0.445 | -3.84 (inactive) | 0.233 | 0.0462 (inactive) | -0.0968 (inactive) | -0.219 (inactive) | 0.432 (inactive) | -0.3 | 0.181 | 1.29 | 0.854 | 1.08
COc1ccc([Si](C)(C)[C@H]2[C@H](CC(=O)N(CCO)Cc3ccccc3)O[C@@]3(C(=O)N(Cc4cccc(N5C(=O)c6cccc7cccc5c67)c4)c4ccccc43)[C@@H]2C)cc1 | 1.07 | 1.09 | 0.324 | 0.281 | 0.76 | 1.27 | -0.203 | 0.834 | 0.862 | -1.19 (inactive) | 0.353 | -4.87 (inactive) | -0.188 (inactive) | 1.09 (inactive) | -1.14 (inactive) | 0.544 | -0.101 | 0.871 | 0.27 | 1.61
C=CCOC(=O)[C@@H]1[C@H]2C(=O)O[C@H](c3ccccc3)[C@H](c3ccccc3)N2[C@H](c2ccc(OCCOC(=O)[C@H]3C[C@H]4C(=O)N[C@@H](CC(C)C)C(=O)N4[C@H]3c3cccc(OCCO)c3)cc2)[C@@]12C(=O)Nc1ccc(I)cc12 | 2.26 | 1.19 | 0.844 | 0.587 | 1.38 | 1.63 | -0.736 | 1.5 | 0.34 | -0.201 (inactive) | 0.289 | -2.48 (inactive) | -0.174 (inactive) | 0.419 (inactive) | -0.0639 (inactive) | 0.332 | 0.247 | 1 | 1.15 | 2.06
